# TDP1 cell CPT: growth inhibition of DT40 Tdp1-/-;hTDP1 cells with camptothecin (screen for TDP1 inhibitors) | chicken DT40 Tdp1-/-;hTDP1 cells + 20 nM CPT, ATP luminescence, 48 h | Potency, µM (series often up to 46.2 µM), for inactives: at the top dose activity change, negative = growth inhibition, usual class: inhibitors | 420,000 tested, 12% active; note: potency is the fitted concentration of half-maximal effect; nearly all actives have a fitted effect of over 55% in size
#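 Cell growth measured by CellTiter-Glo luminescence after a minimum 48 h, 37 C compound exposure with 20 nM CPT in Tdp1-knockout DT40 cells stably expressing hTDP1, seeded 400/well; qHTS titration format.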
# HT1080NT lethal: kills 2HG-producing HT-1080-NT fibrosarcoma cells. HT-1080-NT fibrosarcoma viability, CellTiter-Glo ATP luminescence, 48 h. Potency, µM (highest dose often 46.1 µM), without a hit: top-dose activity, negative = less viability, hits mostly cytotoxic. 360,000 tested, 1.6% active. AID 686970;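 note: NT is the 2HG producing partner of a matched IDH1 knockdown line; potency is the fitted concentration of half-maximal effect; 0% = DMSO-treated cells and -100% = media-only wells without cells; nearly all actives have a fitted effect of over 55% in size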
#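 Compounds were tested in concentration-response format on HT-1080-NT cells for 48 hours at 37 degrees C. Cell viability came from CellTiter-Glo luminescence; curves were classified by r2, response magnitude and activity.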
# HT1080 IDH1KD tx: kills HT-1080 cells with IDH1 knockdown | Potency, µM (series often up to 46.1 µM), inactives show top-dose activity, negative = toxicity, actives largely listed as cytotoxic | AID 686971 | 360,000 tested, 2% active | HT-1080 IDH1 knockdown viability, ATP luminescence, 48 h;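 note: potency is the fitted concentration of half-maximal effect; 0% = DMSO wells and -100% = cell-free medium wells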
#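 In this qHTS, HT-1080 cells depleted of IDH1 are exposed for 48 h at 37 °C to compound titrations. Toxicity is scored from CellTiter-Glo luminescence, with DMSO as full viability and medium alone as none.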
# ELG1 DNA repair: ELG1-dependent DNA repair inhibition; HEK293T ELG1-luciferase reporter, luminescence, 16 h; DNA damage induced by 5-fluorouridine; Potency, µM (highest dose often 46.1 µM), inactives show at the highest dose activity change, negative = inhibition, usual class: inhibitors; 330,000 tested, 2.3% active; AID 504467; note: potency is the fitted concentration of half-maximal effect; nearly all actives have a fitted effect of over 55% in size
#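 Overnight (16 hr) co-exposure of 2,000 cells/well to 5-fluorouridine and compound at 37 °C preceded detection. Luciferase was quantified via ONE-Glo luminescence; loss of signal denotes inhibition.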
# IL1B secr inh: inhibitors of inflammasome signaling (IL-1 beta secretion); THP-1 LPS/ATP IL-1B secretion, AlphaLISA, 16 h; hits give low values; activity change, % at 57.5 µM; 360,000 tested, 4.7% active; AID 743279; in the data active = activity change below about -50%; inconclusive = mostly about -30% to -49%
#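 Secreted IL-1B measured by AlphaLISA bead assay after 16 h compound exposure of THP-1 cells; compounds (final up to 57.5 uM) added 1 h before LPS (250 ng/mL) and ATP (1.25 mM) stimulation; lower signal means less secretion.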
# TDP1 cell noCPT: qHTS for Inhibitors of human tyrosyl-DNA phosphodiesterase 1 (TDP1): qHTS in cells in absence of CPT. Potency, µM (series often up to 46.2 µM), for the others: at the highest dose activity change, negative = growth inhibition, hits mostly inhibitors. 420,000 tested, 15% active. DT40 Tdp1-/- hTDP1 cells, no CPT, ATP luminescence, 48 h; note: potency is the fitted concentration of half-maximal effect; nearly all actives have a fitted effect of over 55% in size
#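 Cells were dispensed at 400 per well, compounds added by pin tool, plates incubated ≥48 hr at 37 °C, then CellTiter-Glo added for 30 min at room temperature before luminescence reading. Line: DT40 Tdp1-/- complemented with hTDP1; camptothecin omitted.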
# Numbers without * were called inactive; ? = inconclusive; . = no result given. Shown are actives, neighbours in structure and some others; about 19% of the full set was active somewhere. Unless noted, calls come from the whole dose curve; as a rule, active = well fitted curve in the direction sought with a large enough effect; inconclusive = small, poorly fitted or top-dose-only effect, or another doubt; inactive = no such curve, though single readings can be large; an effect the other way counts as inactive or inconclusive. Unless noted, % is set by controls: 0 for no effect and ±100 for the full control effect.
SMILES,TDP1 cell CPT,HT1080NT lethal,HT1080 IDH1KD tx,ELG1 DNA repair,IL1B secr inh,TDP1 cell noCPT
CCOC(=O)c1c(C)n(-c2ccccc2)c2ccc(OC(=O)c3ccc(OCC)c(OCC)c3)cc12,?,.,.,.,.,18µM*
CCCCN(C(=O)c1cccc(S(=O)(=O)N(C)c2ccc(C)cc2)c1)c1c(N)n(CCCC)c(=O)[nH]c1=O,?,10%,0%,?,-3,-26%
CC(C)C[C@@H](CN1CCC[C@H]1CN1C(=O)C(=O)NC[C@@H]1Cc1ccc(O)cc1)N1C[C@H](Cc2ccccc2)N(CCc2ccccc2)C(=O)C1=O,?,-12%,-15%,.,?,-3%
Cc1ccc(S(=O)(=O)N2CCN(C(=O)Cn3cnc4c3c(=O)n(C)c(=O)n4C)CC2)cc1C,-16%,3%,4%,?,-23,2%
O=C(NC(C1CC1)C1CC1)C1CCC(=O)N(CCCN2CCCC2=O)C1 (centres undefined),-3%,4%,1%,19%,9,7%
COc1ccc(C=C2C=C(C(C)(C)C)C(=O)C(C(C)(C)C)=C2)cc1OC,?,12µM*,18µM*,?,-96*,7.3µM*
c1ccc(CCNc2ncnc3sccc23)nc1,6.5µM*,-22%,?,-15%,10,7.3µM*
CC(C)[C@H](CO)NC(=O)[C@H]1O[C@@H](n2ccc(=O)[nH]c2=O)[C@H](O)[C@@H]1O,-25%,11%,18%,.,24,1%
Cn1nnnc1SCCNCc1ccccc1OCc1ccc(Cl)cc1Cl,18µM*,.,.,.,.,9.2µM*
COc1ccccc1CNC(=O)C1CCN(S(=O)(=O)Cc2ccccc2)CC1,-12%,.,.,.,.,0%
Cc1cc(OCC(=O)Nc2ccc3oc(=O)ccc3c2)ccc1Cl,1%,23%,-17%,8%,8,-6%
CN1CCN(S(=O)(=O)c2cccc(S(=O)(=O)c3ccc(Cl)cc3)c2)CC1,?,-16%,-15%,.,-16,16µM*
CCCc1nc(SCC(=O)N2CCCC2)c2ccccc2n1,-7%,-2%,0%,?,1,?
O=C(Nc1ccccc1-c1ccccc1)c1ccccc1Br,-18%,-6%,?,-3%,16,-2%
Cc1ccc(S(=O)(=O)N2CCC(N3CCN(Cc4ccccc4)C(=O)C3=O)CC2)cc1C,-17%,.,.,.,.,?
CCOc1ccc2oc(C(=O)N(Cc3nnc(-c4ccccc4Cl)o3)C3CC3)c(C)c2c1,?,3%,4%,9.2µM*,-4,23µM*
CCOc1ccc(CCNC(=O)Cc2ccc(NC3=NC4CS(=O)(=O)CC4S3)cc2)cc1OCC (centres undefined),1%,?,9%,?,0,4%
O=C(NCCCN1CCCC1=O)Nc1ccc([N+](=O)[O-])cc1,-1%,12%,14%,?,0,2%
Cc1ccc(-c2nc3cc(Cl)ccc3o2)cc1NC(=O)c1cc([N+](=O)[O-])ccc1N1CCOCC1,-22%,.,.,.,.,-29%
CCCN1C(=O)C(O)(C2CC(=O)CC(C)(C)O2)c2ccccc21 (centres undefined),5.8µM*,-2%,10%,14%,28,5.8µM*
O=C(O)COc1ccccc1C(Nc1ccccn1)c1cc(Cl)c2cccnc2c1O (centres undefined),-25%,8%,12%,-1%,19,?
Cc1ccc2nc3c(nc2c1C)CCCC3,1%,10%,10%,25%,10,-18%
O=C(c1ccc(Cl)c(S(=O)(=O)N2CCCCCC2)c1)N1CCCC1,?,2%,-12%,?,48,-19%
CC(=O)C(C(C)=O)C(NC(=O)c1cccnc1)(C(F)(F)F)C(F)(F)F,7.3µM*,-4%,-1%,10%,17,12µM*
COCCn1c(C)cc(C(=O)CSc2nc(C)cc(C)c2C#N)c1C,21µM*,-13%,-13%,?,-52*,18µM*

# Assay outcomes: PubChem BioAssay, National Center for Advancing Translational Sciences (NCATS)
